Measured values from PubChem BioAssay (NCI).
About 79,000 compounds went through this panel and 15% of them were active in at least one assay; those are over-represented in the sample as a whole. A number with no mark means an inactive call. Active and inactive are the calls of the source. Cut-off read from the data, not from the text of the source: active = growth inhibition above about 70%; inactive = the rest.

Assays:
[1] = NCI Yeast Anticancer Drug Screen. Data for the rad50 strain (AID 155);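 note: 0% = growth of vehicle-only cultures of the same strain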; conditions: S. cerevisiae rad50 strain growth inhibition, hits give high values
Procedure, shortened: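 Cells are treated with compound, grown, and their growth is then scored against vehicle-only cultures of the same repair-deficient yeast strain.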

[2] = NCI Yeast Anticancer Drug Screen. Data for the mec2-1 strain (AID 157); conditions: S. cerevisiae mec2-1 strain, hits give high values
Procedure, shortened: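 Growth inhibition is read against vehicle-treated controls after compound exposure of the mec2-1 yeast strain, which is defective in DNA damage repair or cell cycle control.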

[3] = NCI Yeast Anticancer Drug Screen. Data for the sgs1 mgt1 strain (AID 161);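 note: 0% = growth of cultures given vehicle only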; conditions: S. cerevisiae sgs1 mgt1 strain, hits give high values
Procedure, shortened: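 This yeast growth screen uses a strain with defined DNA-repair lesions; compound-treated growth is compared with vehicle-treated growth.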

[4] = NCI Yeast Anticancer Drug Screen. Data for the cln2 rad14 strain (AID 165);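 note: 0% = growth equal to vehicle treated cultures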; conditions: S. cerevisiae cln2 rad14 strain, hits give high values
Procedure, shortened: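 Growth inhibition, relative to vehicle-treated controls, is the read-out. The test organism is a yeast strain with defined genetic alterations, cln2 rad14.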

[5] = NCI Yeast Anticancer Drug Screen. Data for the bub3 strain (AID 167); conditions: S. cerevisiae bub3 mutant strain, hits give high values
Procedure, shortened: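 Part of a panel of yeast mutants defective in DNA damage repair or cell cycle regulation. Each strain is grown with compound, and inhibition is calculated relative to solvent-treated cultures.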

[6] = NCI Yeast Anticancer Drug Screen. Data for the mlh1 rad18 strain (AID 175); conditions: S. cerevisiae mlh1 rad18 strain growth inhibition, hits give high values
Procedure, shortened: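 Cells of a genetically altered yeast strain, deficient in DNA damage repair, were treated with compound. Their growth was then compared with that of vehicle-treated cultures to give inhibition.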

[7] = at 5.0 µM (retest, dose inferred, filed as 0.5)
[8] = at 50.0 µM (retest, dose inferred, filed as 5.0)

SMILES	growth inhibition [1, 7]	growth inhibition [1, 8]	growth inhibition ([1]; at 50.0 µM)	growth inhibition [2, 7]	growth inhibition [2, 8]	growth inhibition ([2]; at 50.0 µM)	growth inhibition [3, 7]	growth inhibition [3, 8]	growth inhibition ([3]; at 50.0 µM)	growth inhibition [4, 7]	growth inhibition [4, 8]	growth inhibition ([4]; at 50.0 µM)	growth inhibition [5, 7]	growth inhibition [5, 8]	growth inhibition ([5]; at 50.0 µM)	growth inhibition [6, 7]	growth inhibition [6, 8]	growth inhibition ([6]; at 50.0 µM)
Cc1cc(=O)n(-c2ccc(F)cc2)n1C	1%	0%	30.9%	-6%	1%	-5.7%	0%	2%	31.7%	3%	15%	22.9%	0%	-2%	25.4%	2%	-16%	-23.6%
O=C(NC1=Nc2c(ncn2COCCO)S(=O)(=O)[N-]1)c1ccccc1.[Ag+]	100% (active)	99% (active)	98.3% (active)	100% (active)	100% (active)	98.2% (active)	99% (active)	99% (active)	98.5% (active)	99% (active)	99% (active)	86% (active)	100% (active)	99% (active)	98.3% (active)	99% (active)	99% (active)	97.3% (active)
Oc1cccc2ccc(/C=C/c3ccccn3)nc12	1%	98% (active)	97.4% (active)	2%	97% (active)	97.2% (active)	-6%	98% (active)	98.2% (active)	-3%	96% (active)	95% (active)	-2%	98% (active)	97.1% (active)	2%	98% (active)	98.5% (active)
COc1cccc2c1C(=O)c1c(O)c3c(c(O)c1C2=O)C[C@@](O)(C(C)=O)C[C@@H]3OC1CC([N+]([O-])(Cc2ccccc2)Cc2ccccc2)C(O)C(C)O1 (stereo not given in full)	79% (active)	95% (active)	75.6% (active)	30%	87% (active)	23.9%	48%	88% (active)	19.2%	23%	70% (active)	22.2%	32%	81% (active)	31.7%	70% (active)	92% (active)	10.8%
C(=N\NC1=NCCN1)/c1ccc(-c2cn3cc(/C=N/NC4=NCCN4)ccc3n2)cc1	99% (active)	99% (active)	99.1% (active)	100% (active)	99% (active)	97.8% (active)	99% (active)	100% (active)	99.3% (active)	92% (active)	98% (active)	98.1% (active)	98% (active)	99% (active)	99.3% (active)	99% (active)	99% (active)	99.4% (active)
